# Source: PubChem BioAssay AID1861 (The Scripps Research Institute Molecular Screening Center, 2009)
# The whole screen tested about 290,000 compounds, of which about 3,100 (1.1%) were called active. What follows is part of a selection rich in actives, with near analogues and random picks from the rest. Unmarked numbers belong to inactive results. Cut-off read from the data, not from the text of the source: active = inhibition above about 16% (passing the limit was not always enough); inactive = the rest.
# Molecular target: Neuropeptides B/W receptor type 1 (Homo sapiens) (UniProt P48145)
# Sequence (P48145 whole entry, looked up): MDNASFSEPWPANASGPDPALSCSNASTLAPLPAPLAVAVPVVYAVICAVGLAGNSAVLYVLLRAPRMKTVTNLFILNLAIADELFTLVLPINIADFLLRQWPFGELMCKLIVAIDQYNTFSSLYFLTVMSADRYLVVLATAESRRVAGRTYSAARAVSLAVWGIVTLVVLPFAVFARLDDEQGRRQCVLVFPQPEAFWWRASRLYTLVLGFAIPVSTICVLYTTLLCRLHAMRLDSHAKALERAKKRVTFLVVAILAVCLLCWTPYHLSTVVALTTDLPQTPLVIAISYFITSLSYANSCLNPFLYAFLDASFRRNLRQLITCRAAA
# Experiment: blockers of human neuropeptide B/W receptor 1 – cell-based, fluorescence, single concentration, primary screen (AID 1861);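 note: cells stimulated with the agonist NPW; 0% = agonist with vehicle and 100% = vehicle without agonist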
# Details: GPR7-expressing cells, fluorescence antagonist assay; at 4.4 µM; stronger effect = higher value
row,Compound,inhibition
1,COc1ccccc1Oc1ccc(S(=O)(=O)Nc2cccnc2)cc1,27.5% (active)
2,COc1ccc(NC(=O)c2cc(-c3ccc(C)cc3)on2)cc1,-12.6%
3,O=C(NC1CCCCC1)C1c2ccccc2C(=O)N1Cc1ccco1 (stereo not drawn),-11.8%
4,O=C(NCCNc1ccc([N+](=O)[O-])cc1Cl)c1ccccc1F,33.5% (active)
5,COc1ccccc1CNC(=O)c1ccc(N(C)S(=O)(=O)c2ccc(C)cc2)cc1,-3.56%
6,CCOc1ccc(NC(=O)CC2NCCNC2=O)cc1 (stereo not drawn),-18.5%
7,COc1cc(OC)cc(C(=O)N[C@H](C(=O)OCC(=O)NC(C)c2ccccc2)C(C)C)c1 (stereo partly drawn),34.5% (active)
8,CC(Cc1cccs1)N(Cc1ccc(Cl)cc1)C(=O)c1ccncc1 (stereo not drawn),14.5%
9,COc1ccc(OCc2nnc3n2N=C(c2ccccc2)C(CC(=O)O)S3)cc1 (stereo not drawn),-5.82%
10,CCSc1nsc(NC(=O)Nc2ccccc2OC)n1,0.35%
11,COc1cc(CNC2CCCCC2)c(Br)cc1OC1CCCC1,-7.35%
12,Cc1cccc(Oc2c([N+](=O)[O-])c(=O)n(C)c3ccccc23)c1,-3.17%
13,Cc1ccc(S(=O)(=O)N(CC(O)CN2CCCCC2)c2cccc([N+](=O)[O-])c2)cc1 (stereo not drawn),-4.51%
14,CCN1C(=NCc2ccc(OC)cc2)N[C@@H](CCc2ccccc2)[C@H](C(=O)NCc2ccc(OC)cc2)[C@H]1C,14%
15,COc1cc(C2NC(=O)NC(c3ccccc3)=C2C(C)=O)c(Br)cc1OCC(N)=O (stereo not drawn),-18.1%
16,O=C(NCc1cccc(CNC(=O)Nc2cccc(O)c2)c1)Nc1cccc(O)c1,-9.18%
17,COc1ccc(N(CC(=O)NCc2ccc(F)cc2)C(=O)CCC(=O)Nc2nccs2)cc1,1.89%
18,O=C(Nc1ccccc1C(=O)O)c1ccc(N2C(=O)C3CC=CCC3C2=O)cc1 (stereo not drawn),-9.35%
19,O=C(COC(=O)c1cccs1)Nc1ccccc1Cl,-12.8%
20,Cc1nn(-c2ccccc2)c2c1c(C)c(CCC(=O)NCC1CCCO1)c(=O)n2C (stereo not drawn),-15.7%
21,CCCC(=O)Nc1nc2ccc(NC(=O)c3cccnc3)cc2s1,3.59%
22,O=C(NCCc1c[nH]c2ccc(Cl)cc12)c1ccc([N+](=O)[O-])cc1,7.45%
23,COc1ccccc1C(=O)OCC(=O)NCCNC(=O)COC(=O)c1ccccc1OC,1.57%
24,COc1ccc(N(CC(=O)Nc2cc(OC)ccc2OC)S(=O)(=O)c2c(C)noc2C)cc1,-4.71%
25,COc1cc(OC)c(S(=O)(=O)Nc2ccccc2C(=O)O)cc1S(=O)(=O)Nc1ccccc1C(=O)O,-13.8%

row,Compound,inhibition
1,CCC1CCCCN1C(=S)Nc1ccc(S(=O)(=O)Nc2ncccn2)cc1 (stereo not drawn),-0.2%
2,CN(C(=O)c1cccc(OC2CCN(S(=O)(=O)N(C)C)CC2)c1)C1CCOC1 (stereo not drawn),-0.89%
3,Oc1ccccc1CNc1ncc(Br)cc1Br,-17.9%
4,CN(C)c1ccc(Nc2c3c4c(cccc4n(C)c2=O)C(=O)c2ccccc2-3)cc1,-1.09%
5,CCOc1ccc(N=C2SC(C(=O)O)CC(=O)N2C)cc1 (stereo not drawn),-6.69%
6,COc1ccc(/C=N/NC(=O)C2CC2)c(OC)c1OC,-4.35%
7,O=C(NCc1ccc2c(c1)OCO2)C(=O)NCC1OCCN1S(=O)(=O)c1ccc(F)cc1 (stereo not drawn),-11.7%
8,O=C(Nc1cccc2ccccc12)c1onc2c1CCCC2,-5.72%
9,CSc1ccccc1NC(=O)CN(C)CC(=O)Nc1ccc(Cl)cc1[N+](=O)[O-],12.5%
10,O=C(Nc1ccncc1)c1ccc(Cl)c([N+](=O)[O-])c1,1.68%
11,COc1ccc(N2C(=O)c3ccccc3NC2c2ccc(OC)c(CN3CCOCC3)c2)cc1 (stereo not drawn),-11.4%
12,CS(=O)(=O)N(CC(O)Cn1c2ccccc2c2ccccc21)c1cccc2ccccc12 (stereo not drawn),29% (active)
13,O=C(COc1ccc([N+](=O)[O-])cc1)Nc1ccc(N2CCCC2)cc1,-6.84%
14,CCN(CC)Cc1c(C(=O)N/N=C/c2cccc(OCc3ccc(F)cc3)c2)nnn1-c1nonc1N,6.35%
15,CCOc1cc(/C=C/c2nc3ccccc3c(=O)[nH]2)cc(Br)c1OC,19%
16,Cc1ccc(O)c(NC(=O)COc2cc(C)ccc2C)c1,10.6%
17,Cc1ccccc1CN1C[C@@H]2C[C@@H](c3ccc4nsnc4c3)N3CCC[C@@]23C1=O,-4.53%
18,O=C(Nc1cccc(Cl)c1)c1cc([N+](=O)[O-])ccc1N1CCN(CCO)CC1,6.31%
19,CC1=CCC2C(=O)N(c3cccc(C(=O)NC(C)c4ccccc4)c3)C(=O)C2C1 (stereo not drawn),0.74%
20,Cc1ccccc1C(=O)OC1OC(=O)C(Cl)=C1Nc1ccccc1 (stereo not drawn),0.02%
21,O=C(CN1CCc2cc3c(cc2C1)OCCCO3)Nc1ccccc1,-5.17%
22,COc1ccc(S(=O)(=O)N2CCCCC2)cc1Br,20.2% (active)
23,CCOCCCNCc1cc(Br)ccc1OCC,10.1%
24,COc1ccc(C)cc1NC(=O)NCc1ccccn1,-18.5%
25,Cc1ccc(N2C(=O)C3C4C=CC(CC4)C3C2=O)cc1Cl (stereo not drawn),-5.89%

row,Compound,inhibition
1,CCn1c(CC(=O)Nc2ccccc2)nnc1SCC(=O)N1CCOCC1,-9.92%
2,Cc1cc(Cl)ccc1OCCCC(=O)Nc1cccc(-n2cnnn2)c1,37.4% (active)
3,COc1ccc(C(=O)CCC(=O)Nc2cccnc2)c(OC)c1,2.52%
4,CN(Cc1c(F)cccc1Cl)S(=O)(=O)c1cccs1,-1.36%
5,O=[N+]([O-])c1ccc(NC(=S)N2CCN(c3ccccn3)CC2)cc1,-5.44%
6,COc1ccc(C2CC(=O)NC(=O)C2)cc1,23%
7,O=[N+]([O-])c1cccc(/C=N/Nc2ncc(Br)cn2)c1,-6.1%
8,O=C(CCSc1ccccc1)N1CCN(c2ccccc2F)CC1,1.08%
9,Cc1cc(C)cc(N(CC(=O)NCCSCc2ccco2)S(C)(=O)=O)c1,-3.97%
10,OCCN(Cc1ccccc1)Cc1ccc(Cl)cc1,-3.11%
11,CCC(C)c1ccccc1NC(=O)CN(C)CC(=O)Nc1ccccc1SC (stereo not drawn),31.4% (active)
12,COCCCNC(=S)N1CCN(c2nc(-c3cccc(OC)c3)cs2)CC1,42.1% (active)
13,CC(=O)NCCC(=O)Nc1nc(-c2ccc3c(c2)OCCO3)cs1,21.3%
14,COc1ccc(C(=O)N2CCCC(C(=O)c3ccccc3OC)C2)cc1OC (stereo not drawn),-2.49%
15,O=C(c1ccccc1)N1CCC(CC2CC(c3ccc(Cl)cc3)=NO2)(C(=O)NCC2CCCCC2)CC1 (stereo not drawn),-2.72%
16,COc1cc(C(=O)NCc2cc3cc(Cl)ccc3n2C)cc(OC)c1OC,-5.99%
17,COc1ccc2cc(C(=O)NCC3CCCO3)[nH]c2c1 (stereo not drawn),-1.93%
18,CCOCC(=O)Nc1ncc(S(=O)(=O)c2ccc([N+](=O)[O-])cc2)s1,19.5% (active)
19,Cc1cccc(NC(=O)COC(=O)CCc2ccccc2)c1C,-16.3%
20,Cn1c2ccc(F)cc2c2nnc(NN)nc21,-11.3%
21,Cc1cccc(-c2nnc(SCC(=O)O)n2Cc2ccccc2)c1,-5.33%
22,CCC(C(=O)Nc1ccc2c(c1)OCCO2)c1ccccc1 (stereo not drawn),-8.4%
23,CSc1ccccc1NC(=O)CN(C)CC(=O)Nc1cccc(Br)c1,3.51%
24,COc1ccc(C(=O)CSc2nnc(COc3ccccc3)n2Cc2ccco2)cc1,42.3% (active)
25,COc1ccc(CNC(=O)COc2cccnc2[N+](=O)[O-])cc1,5.06%

row,Compound,inhibition
1,OC(CN1C2=NCCCN2c2ccccc21)c1ccc(Br)cc1 (stereo not drawn),13.8%
2,O=C(NC(Nc1nc2ccc([N+](=O)[O-])cc2s1)(C(F)(F)F)C(F)(F)F)c1ccccc1,27.1% (active)
3,Cn1c(=O)[nH]c(=O)c2c1nc(N(CCO)Cc1ccccc1)n2Cc1ccccc1Cl,27.1% (active)
4,O=c1cc(CSc2ccccn2)nc(N2CCN(c3ccccc3)CC2)[nH]1,-6.4%
5,O=C(Cn1nc(CNc2ccc(Cl)cc2)[n+]2c1CCCCC2)c1ccc(Cl)cc1,-3.46%
6,O=C(CSc1nnc(-c2ccco2)o1)NCC(=O)c1ccccc1,37.5% (active)
7,COc1ccc(-c2nc3c(s2)CCc2onc(-c4ccc(OC)cc4)c2-3)cc1,-14.6%
8,O=[N+]([O-])c1ccc(N(CCO)Cc2ccccc2)c([N+](=O)[O-])c1,23.9% (active)
9,Cc1ccc(NC(=O)CN2CCC3(O)CCCCC3C2c2ccc3c(c2)OCO3)c(C)c1 (stereo not drawn),21.5% (active)
10,C[C@H](NC(=O)C1CC(=O)N(c2ccc3c(c2)OCO3)C1)C(=O)NCc1ccco1 (stereo partly drawn),1.22%
11,COC(=O)CN1C(=O)C(C)(C)Oc2ccc(C(=O)Nc3cccc(OC)c3)cc21,-8.64%
12,O=C(COc1ccc(S(=O)(=O)N2CCOCC2)cc1Cl)N1CCOCC1,-13.2%
13,CCc1ccc(OCC(O)CN2CCN(CCO)CC2)cc1 (stereo not drawn),-19.8%
14,CC1CN(C(=O)CCC(=O)NC2CCN(Cc3ccccc3)CC2)c2ccccc2O1 (stereo not drawn),-0.83%
15,CN(c1ccc(C(=O)NCCC2=CCCCC2)cc1)S(C)(=O)=O,10.7%
16,COc1ccc(/C=C(\C#N)c2c[nH]c3ccccc23)cc1,17.2%
17,CN(C)S(=O)(=O)N1CCC(Oc2cccc(C(=O)NCCCC3CCCC3)c2)CC1,34.4% (active)
18,CC(NCc1ccccc1OC1CCCC1)c1ccccc1 (stereo not drawn),30.2% (active)
19,Cc1cc(OC(C)C(=O)NC2CC(C)(C)NC(C)(C)C2)c2c(C)cc(=O)oc2c1 (stereo not drawn),27.1% (active)
20,CC1=C(C(=O)OC(C)(C)C)C(c2ccc(Br)cc2)NC(=O)N1CCCC(=O)O (stereo not drawn),-5.35%
21,COc1ccc(OCC(O)CNCCNc2nccc(C(F)(F)F)n2)cc1 (stereo not drawn),-3.59%
22,O=C(Nc1ccccc1)c1nnsc1S(=O)(=O)c1ccc(Cl)cc1,42.6% (active)
23,Cc1ccc(OCC(=O)NC(C)c2ccccc2)cc1C (stereo not drawn),5.96%
